Compound activity as filed in PubChem BioAssay.
Tg IFNy HTS – blocks Toxoplasma gondii growth in the presence of IFN-gamma | 69,000 tested, 3.8% active | activity change, negative = inhibition, % (no concentration beside the values) | AID 1259416 | Toxoplasma gondii growth in IFN-gamma-treated host cells; active compounds read low; in the data active = activity change below about -70%, passing the limit was not always enough;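 note: host cells are HeLa cells infected with Toxoplasma gondii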
* marks the source's active call; other numbers are inactive results; i = inactive; ! = not active in a repeat. This excerpt belongs to a sample that is enriched for hits.

SMILES	Tg IFNy HTS
FC(F)(F)CCc1ccnc(NCc2ccc3c(c2)OCO3)n1	-5
COc1ccc(CN(C)Cc2ncc[nH]2)c2cccnc12	-4
CCOC(=O)C1CCCN(C(=O)c2nc(-c3ccc(C)cc3)n3c2CCCCC3)C1 (stereo unspecified)	223
Cc1cc(C)cc(N2CCC(NCC3CC(=O)N(C4CCCC4)C3)CC2)c1 (stereo unspecified)	-12
O=C(Cn1c(=O)cc(C(=O)N2CCCCC2)c2ccccc21)Nc1ccc(F)cc1F	5
O=C(Cn1c(=O)cc(-c2nc(C3CC3)no2)c2ccccc21)NCCC1=CCCCC1	-84*
Cc1cc(C)n(CC(=O)NCCCc2ccc(Cl)cc2)c(=O)n1	14
O=C(NO)c1cnc(N2CCN(S(=O)(=O)c3ccc4ccccc4c3)CC2)nc1	-70
Nc1nnc(SCc2ccccn2)s1	5
CS(=O)(=O)N1CC[C@@H]2OCCN(C(=O)c3cccnc3)[C@@H]2C1	1
CS(=O)(=O)N1C[C@@H]2N[C@H](C1)[C@@H]2c1ccc(-c2ccccc2)cc1	-67
Clc1ccc(Sc2nc3ccccc3nc2Sc2ccc(Cl)cc2)cc1	17
Cc1ccc2c(c1)cc(C(=O)NCc1nc(Cc3ccccc3)no1)n2C	-53
COc1ccc2c(c1)NC1(CCN(C(=O)Cc3ccc(C)cc3)CC1)c1cccn1-2	12
CN(c1cc(C(F)(F)F)ccn1)N1C(=O)CSCC1=O	24
Cc1nc(CN2Cc3ccnn3CC(COCCN(C)C)C2)cs1 (stereo unspecified)	2
O=C(Nc1cnn(Cc2ccccc2F)c1)c1ccc(N2CCCCC2)cc1	-95*
O=C(/C=C\n1cnc(-c2cc(C(F)(F)F)cc(C(F)(F)F)c2)n1)N1CC(F)(F)C1	-80*
CCOc1ccc(-c2nc(Cn3ccn4nc(-c5ccc(F)cc5)cc4c3=O)c(C)o2)cc1OC	201
Cc1ccc(NC(=O)COc2nc(C)nc3ccccc23)c(Br)c1	1
CCCN(C)C[C@@H]1Oc2cc(/C=C/c3ccccc3)ccc2S(=O)(=O)N([C@H](C)CO)C[C@@H]1C	9
Cc1ccccc1-c1ccc2c(c1)O[C@@H](CN(C)C(=O)Nc1ccc(C(F)(F)F)cc1)[C@H](C)CN([C@H](C)CO)S2(=O)=O	-92*
CCn1cc(-c2ccnc3[nH]c(-c4cccc(CN(C)C)c4)cc23)c(-c2ccc(NC(=O)N(C)C)cc2)n1	-82*
CCOC(=O)c1c(-n2c(C)nc3ccccc3c2=O)sc2c1CCCC2	-16
Cc1c2c(=O)[nH]ncc2c(-c2ccccc2)n1CCSCc1c(F)cccc1Cl	-21
SMILES	Tg IFNy HTS
Cc1nc(-c2ccc(F)cc2)sc1CCNC(=O)Cc1ccc(F)cc1	-11
COCCN1C2COCC1CN(Cc1cccc(C)c1)C2	3
CCOc1cc(C(F)(F)F)c(C(=O)N(CC)c2ccc(Cl)cc2)cn1	3
Cc1ccc(-c2cncnc2NC(=O)c2ccccc2)cc1	-9
CCOc1ccccc1Nc1nc(-c2nnc(-c3cccc(C)c3)o2)nc2ccccc12	-51
O=C(c1cccnc1)N1CCC2OCCCC2(COCC2CC2)C1 (stereo unspecified)	-1
Nc1cc(-c2ccc(Cl)cc2)nc(N)n1	100
CO[C@H]1CC(O[C@@H]2/C(C)=C/C[C@@H]3C[C@@H](C[C@]4(CC[C@H](C)[C@@H](C5CCCCC5)O4)O3)OC(=O)[C@@H]3C=C(C)/C(=N/O)[C@H]4OC/C(=C\C=C\[C@@H]2C)[C@]43O)O[C@@H](C)C1O (stereo partly specified)	-80*
COc1ccc(-c2csc(C(N)=O)c2)cn1	-20
CCN1C(=O)CCC12CCC(NC(=O)c1ccncc1F)CC2 (stereo unspecified)	52
CC(=O)N(C)Cc1nc2ccccc2n1CCCCOc1ccccc1Cl	-40
Cc1[nH]c(=O)[nH]c(=O)c1-c1ccc(C(C)N2CCCC2)cc1 (stereo unspecified)	-1
Cc1ccc(-c2ccc(-c3ccn[nH]3)cc2)c(N)n1	-81*
CC(NCCc1ccc(O)cc1)C(O)c1ccc(O)cc1 (stereo unspecified)	-3
C=CC(=O)N1CCCC(c2nc(CCNC(=O)C3CC3)cs2)C1 (stereo unspecified)	-2
O=C(NCc1ccc(Cl)cc1)c1c(O)c2cccnc2n(-c2ccc(F)cc2)c1=O	-105*
O=C(NCc1ccccc1)c1c(O)c2cccnc2n(-c2ccc(F)cc2)c1=O	75
CC(=O)Nc1ccc(S(=O)(=O)Nc2cncc(C(=O)N3CCN(c4ccc(F)cc4)CC3)c2)cc1	7
COc1ccc2c(c1)NC1(CCN(C(=O)Nc3cccc(Br)c3)CC1)c1cccn1-2	212
O=C(Cn1ncc2c(N3CCCCC3)ncnc21)Nc1cccc(Cl)c1	-47
CC(C(=O)N(C)C)N(C)Cc1ccc(-c2ccn[nH]2)o1 (stereo unspecified)	-47
CCOc1ccc(-c2nc3c(s2)CN(S(=O)(=O)c2cc(F)ccc2C)CC3)cc1	-95*
CCc1cn[nH]c1C1CCCN(C(=O)c2cc(CC(C)C)nn2CC)C1 (stereo unspecified)	-65
CC(C)(C)C1CCc2onc(C(=O)NCC(C)(C)N3CCCCC3)c2C1 (stereo unspecified)	-15
Cc1cc(N2CCCN(Cc3c(F)cccc3Cl)CC2)ccn1	-50
SMILES	Tg IFNy HTS
COC(=O)c1cc2n(n1)CCN(C(=O)c1ccc(Cl)s1)C2	1
Cc1nc(-c2cccc(F)c2)sc1CCNC(=O)c1ccc(C(F)(F)F)cc1	-90*
Cc1ccc(-c2nc(CCNC(=O)c3ccc4ccccc4c3)cs2)cc1	i
Cn1c(C(F)(F)F)nc2cc(NC(=O)c3cc(-n4cccn4)ccc3Cl)ccc21	-5
Cc1cc(CN(C)Cc2ccc(-n3cccn3)cc2)n[nH]1	-3
Cc1ccc2nc3c(n2c1)C(c1ccccc1-c1ccc(C)o1)CC(=O)NC3 (stereo unspecified)	-17
CCc1nc(NC(=O)c2cc3cccc(C)c3nc2C)sc1C	82
COCC1c2c(cnn2C)CCN1S(=O)(=O)Cc1ccccc1 (stereo unspecified)	43
CSc1cccc(NC(=O)CN2C(=O)CCc3cc(S(=O)(=O)N4CCCC4)ccc32)c1	2
CC1CCN(S(=O)(=O)c2ccc3c(c2)CCC(=O)N3CC(=O)Nc2cccc(Cl)c2)CC1	-87*
Cc1cc(C)n(-c2ncc(S(=O)(=O)C(C)(C)C)c(N)n2)n1	60
CSc1cccc(NC(=O)c2nc(Nc3ccccc3)c3ccccc3n2)c1	-5
CCCCCCn1c(=O)c2c(ncn2C)n(C)c1=O	16
CN(C)C(=O)N1C[C@@H]2CN(Cc3ccoc3)CCO[C@@H]2C1	8
O=C(Nc1ccccc1Cl)N1C[C@@H]2[C@H](c3ccccc31)[C@H](CO)N2C(=O)c1cccnc1	-7
O=C(O)c1ccc(NS(=O)(=O)c2cccc(C(=O)O)c2)cc1	-4
CO[C@@H]1CCN(Cc2cc(C)on2)C[C@@H]1Cc1cccc(C)c1	-3
Fc1cc2c(c(CSc3nc4ccccc4[nH]3)c1)OCOC2	-44
Cc1cccc(N2CCN(C(=O)c3csc(C(=O)NC4CC4)n3)CC2)c1C	111
N#Cc1cnc(Sc2nnc(-c3ccc(Cl)cc3)n2Cc2ccccc2)nc1N	-42
COc1cc2cc(CNc3ccc(N4CCN(C)CC4)cc3)c(=O)[nH]c2cc1OC	-18
CC1=C(C(=O)NCCc2ccc(Cl)cc2)C2(CCN(S(=O)(=O)c3cccs3)CC2)OC1=O	22
Cc1ccc(-c2nc(C)c(CCNC(=O)C(=O)Nc3ccc(Cl)cc3)s2)cc1	83
C=C(C)[C@@H]1CC[C@]2(C(=O)O)CC[C@]3(C)[C@H](CC[C@@H]4[C@@]5(C)CC[C@H](OC(=O)CC(C)(C)C(=O)O)C(C)(C)[C@@H]5CC[C@]43C)[C@@H]12	-73*
Cc1ccccc1-c1ccccc1[C@H]1[C@@H](CO)N(C(=O)c2ccc(F)cc2)[C@H]1C#N	20
CCC(=O)N(Cc1ccc(C)cc1)Cc1cc2cccc(C)c2n2nnnc12	34
Cc1nccn1-c1ncnc2scc(-c3ccccc3)c12	13
Cc1nn(CCO)cc1CN1CCN(S(=O)(=O)c2ccccc2)CC1	-7
CSc1ccc2c(c1)N(CCC1CCCCN1C)c1ccccc1S2 (stereo unspecified)	-95*!
O=C(Cn1ncc2c(N3CCCCC3)ncnc21)NCc1ccncc1	-29
